Reference: publication PMC4336329 (PLoS ONE, 2015)
Among all 310,000 compounds or so, about 14,000 (4.5%) showed an effect of 50% or more. The effect is printed as a negative number. The list comes from a sample in which strong results are over-represented; it also holds similar structures and randomly drawn compounds.

biological target: human ether-à-go-go-related gene (hERG) potassium channel (human, UniProt Q12809); assay: primary screen, population patch clamp on CHO cells stably expressing hERG; higher = less effect of the substance
Sequence (Q12809 whole entry, looked up): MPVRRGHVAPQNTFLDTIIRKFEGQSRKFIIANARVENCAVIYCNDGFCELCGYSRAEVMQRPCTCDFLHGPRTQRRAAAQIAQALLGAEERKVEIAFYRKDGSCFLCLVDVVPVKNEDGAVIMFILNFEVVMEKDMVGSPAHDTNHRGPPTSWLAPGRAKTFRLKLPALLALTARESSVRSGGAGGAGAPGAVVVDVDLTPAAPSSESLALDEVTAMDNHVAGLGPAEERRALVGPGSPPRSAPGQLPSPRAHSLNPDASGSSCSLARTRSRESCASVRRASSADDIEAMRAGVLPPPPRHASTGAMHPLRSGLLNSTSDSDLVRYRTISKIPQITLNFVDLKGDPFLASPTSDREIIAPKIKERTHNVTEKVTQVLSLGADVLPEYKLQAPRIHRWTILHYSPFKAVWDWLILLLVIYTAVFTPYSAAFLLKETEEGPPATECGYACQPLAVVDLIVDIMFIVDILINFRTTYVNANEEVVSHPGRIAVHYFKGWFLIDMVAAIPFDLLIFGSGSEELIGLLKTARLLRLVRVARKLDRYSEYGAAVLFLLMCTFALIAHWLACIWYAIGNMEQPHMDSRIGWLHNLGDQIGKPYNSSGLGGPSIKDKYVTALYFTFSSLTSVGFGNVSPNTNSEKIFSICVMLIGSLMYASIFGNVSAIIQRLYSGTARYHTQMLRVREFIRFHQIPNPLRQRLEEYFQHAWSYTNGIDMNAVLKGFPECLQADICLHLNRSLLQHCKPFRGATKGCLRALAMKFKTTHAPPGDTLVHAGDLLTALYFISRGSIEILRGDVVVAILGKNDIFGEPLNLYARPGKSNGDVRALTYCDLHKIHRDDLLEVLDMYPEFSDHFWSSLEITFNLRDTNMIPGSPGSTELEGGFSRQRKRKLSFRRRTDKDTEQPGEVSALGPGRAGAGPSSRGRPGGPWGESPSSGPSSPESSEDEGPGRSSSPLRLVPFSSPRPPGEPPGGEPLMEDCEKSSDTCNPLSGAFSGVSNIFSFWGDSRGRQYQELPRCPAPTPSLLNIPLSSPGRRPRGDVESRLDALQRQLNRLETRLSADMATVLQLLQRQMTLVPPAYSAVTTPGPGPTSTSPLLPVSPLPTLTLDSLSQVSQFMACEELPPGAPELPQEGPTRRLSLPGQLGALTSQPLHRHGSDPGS
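Further: peak tail current of the secondary pulse compared with the same well before compound.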

| SMILES | hERG current change (%, negative = inhibition) at 10uM |
| --- | --- |
| CC(=O)CC(=O)NC(=NC1CCCCC1)Nc1nc(C)cc(C)n1 | 7.01% |
| CCOC(=O)c1cccc(OCC(O)CNCCOc2ccccc2F)c1 (stereo not shown) | -63% |
| Cc1nc2c(-c3ccc(F)cc3)c(C)nn2c(C)c1CCC(=O)NCCN1CCOCC1 | -24.3% |
| CCOC(=O)c1cnc(SCC(=O)Nc2sc(C)c(C)c2C#N)nc1N | 14.2% |
| COc1ccc(C(=O)N/C(=C\c2ccc(OC)c(OC)c2)C(=O)N2CCCCC2)cc1 | 6.11% |
| CCn1cc(C(=O)N2CCc3ccccc32)c(=O)c2cc(S(=O)(=O)N3CC(C)CC(C)C3)ccc21 (stereo not shown) | -43.8% |
| Cc1ccc(C2CC(c3ccccc3)=NN2c2ccccc2)o1 (stereo not shown) | 4.42% |
| O=C(c1ccc(-c2ccc([N+](=O)[O-])cc2)o1)N1CCCCC1 | -58.4% |
| O=[N+]([O-])c1ccc(N2CCN(Cc3ccc4c(c3)OCO4)CC2)nc1 | -54.4% |
| Cc1noc(C)c1S(=O)(=O)N1CCCC(C(=O)NCc2ccccn2)C1 (stereo not shown) | 3.78% |
| CCn1c(CSc2nc3ccccc3s2)nnc1SCC(=O)c1ccc(Cl)cc1 | 6.76% |
| CSc1ccccc1C(=O)NCCOc1cccc(C)c1 | 17.7% |
| Cc1ccc(S(=O)(=O)N(C)C)cc1NC(=O)COC(=O)CCC1CCCC1 | -18.5% |
| CN1CCSc2ccc(C(=O)NCc3cccc(F)c3)cc21 | 16.6% |
| O=C(C1CCN(S(=O)(=O)c2ccc(Cl)cc2)CC1)N1CCN(c2ccccn2)CC1 | -64.7% |
| CCOC(=O)N1CCN(Cc2nc(N)nc(Nc3ccc(C)cc3C)n2)CC1 | -16.7% |
| CN(CC(=O)Nc1ccc(N2CCOCC2)cc1)CC(=O)Nc1ccc(N2CCOCC2)cc1 | 6.39% |
| COc1ccc(CCN(C)C2CCCN(S(=O)(=O)c3ccccc3F)C2)cc1OC (stereo not shown) | -64.3% |
| CCN1CCc2nc3ccccc3c(C(=O)Nc3ccc(C#N)cc3)c2C1 | -71% |
| O=C(CCc1nnc(CCCCc2ccccc2)o1)N1CCCCC1CCO (stereo not shown) | -1.73% |
| COc1ccc(C2c3ccc(O)cc3Oc3ncn(CC(C)C)c(=N)c32)cc1 (stereo not shown) | -69.8% |
| Cc1cc2nc3n(c2cc1C)CC1CC(C(=O)NCc2cccc(C(F)(F)F)c2)N(C)C31 (stereo not shown) | -66.7% |
| CC(=O)N1c2ccc(S(=O)(=O)N3CCCC3C(=O)Nc3cccc(F)c3)cc2CC1C (stereo not shown) | -32.8% |
| Cc1cc(-c2nn(-c3ccccc3F)cc2CN2CCC(C(N)=O)CC2)c(C)s1 | -28.5% |

| SMILES | hERG current change (%, negative = inhibition) at 10uM |
| --- | --- |
| CCC(=O)Nc1cccc(NC(=O)c2cccc([N+](=O)[O-])c2)c1 | -61.2% |
| O=C(CN1CCc2ccccc2C1)Nc1ccc(OC(F)(F)F)cc1 | -6.92% |
| O=C(Nc1cc(C(F)(F)F)ccc1N1CCOCC1)c1cccnc1 | -42.3% |
| Cc1cc(C)nc(NC(=O)CSc2nn(C)c(=S)s2)n1 | -0.37% |
| CCOC(=O)c1c(NC(=O)CSc2nccn2C)sc(C(=O)NC)c1C | -11.5% |
| COc1cccc(C2CC(c3ccccc3Cl)n3nnnc3N2)c1 (stereo not shown) | -12.1% |
| CC(NC(=O)COC(=O)CNC(=O)C1CCCCC1)c1ccccc1 (stereo not shown) | -3.81% |
| O=C(NC(Cc1c[nH]c2ccccc12)C(=O)OCC(=O)c1cccc2ccccc12)c1cccs1 (stereo not shown) | 0.359% |
| CC(C)C(=O)NC(=S)Nc1ccccc1N1CCN(C(=O)c2ccc(Cl)cc2)CC1 | -3.55% |
| COc1ccccc1N1CCN(Cc2cccc(OC)c2OC)CC1 | -12.5% |
| Nc1nc(Sc2ncccc2[N+](=O)[O-])n[nH]1 | 3.27% |
| CC(=O)CCC(=O)N1CCCC(CNC(=O)c2ccc(-c3ccccc3)cc2)C1 (stereo not shown) | -13.8% |
| O=C(NCc1ccccn1)Nc1ccccc1F | 13.5% |
| CN(C)S(=O)(=O)c1ccc(N2CCCC2)c(C(=O)N2CCN(c3ccc([N+](=O)[O-])cc3)CC2)c1 | -76.7% |
| CCOc1cccc(-c2c(C(=O)N/N=C(\C)c3ccncc3)nnn2-c2nonc2N)c1 | -43.6% |
| COc1ccc(C(=O)NC(C)c2ccncc2)cc1S(=O)(=O)N(C)Cc1ccccc1 (stereo not shown) | -61% |
| COc1ccc(NC(=O)N2CCCC(c3nc(-c4ccc(OC)cc4)no3)C2)cc1 (stereo not shown) | -4.38% |
| O=C(Nc1cc(C(F)(F)F)cc(C(F)(F)F)c1)c1ccc(Cn2cc(C(F)(F)F)ccc2=O)cc1 | 22% |
| O=C1N(Cc2cccnc2)C[C@@H]2C[C@@H](c3cccc(OC4CCCC4)c3)N3CCC[C@@]123 | -69.5% |
| COc1ccc(-n2nc(C(=O)NCC(=O)N(C)Cc3ccccc3)c3ccccc3c2=O)cc1 | -8.21% |
| CCOC(=O)c1c(NC(=O)C(C)N2CCN(C(=O)c3ccco3)CC2)sc2c1CCCC2 (stereo not shown) | -56.1% |
| CCC(=O)N1c2ccc(S(=O)(=O)NCCc3ccc(OC)c(OC)c3)cc2CC1C (stereo not shown) | 10.3% |
| CCOc1cc(/C=N/N=C(N)N)ccc1OCc1ccc(Cl)cc1 | -19.9% |
| CN(C)S(=O)(=O)c1ccc(NC(=O)N2CCN(c3cccc(C(F)(F)F)c3)CC2)cc1 | 7.83% |

| SMILES | hERG current change (%, negative = inhibition) at 10uM |
| --- | --- |
| COc1ccc(CN2CCN(Cc3ccccc3OC)CC2)cc1.O=C(O)C(=O)O | 2.68% |
| CC(C)N(Cc1ccccc1)CC(O)COc1ccc(S(=O)(=O)N2CCOCC2)cc1Cl (stereo not shown) | -32.3% |
| CC(=O)NCCc1nc2ccccc2n1Cc1ccccc1 | 1.05% |
| Cc1cc(Cl)cc(C)c1OCCCCCn1ccnc1 | -28.1% |
| Cc1ccccc1CCNC(=O)C1CCC(=O)N(Cc2ccc(Cl)cc2)C1 (stereo not shown) | -33.4% |
| Cc1cccc(C(=O)N2CCCCCC2)c1 | 2.61% |
| CCn1c(SCC(=O)N/N=C(\C)c2ccncc2)nnc1-c1ccc(C)cc1 | -20.6% |
| COCCNC(=O)c1onc(CSc2ccc(F)c(F)c2)c1C(=O)NCCOC | -25.5% |
| O=C(NC(=O)N1CCOCC1)c1ccccc1 | 8.08% |
| COc1cc(/C=N/NC(=O)C(NC(=O)c2ccccc2)c2n[nH]c(=O)c3ccccc23)ccc1OCC(N)=O (stereo not shown) | 5.88% |
| Cc1[nH]n(-c2ccccc2)c(=O)c1C=NCCc1ccccc1 | -12.7% |
| COc1ccc(OC)c(-c2csc(NC(=O)CSc3nnnn3C)n2)c1 | 4.17% |
| CCOC(=O)N1CCN(Cc2cn3ccccc3n2)CC1.O=C(O)C(=O)O | 21.9% |
| CCCC(=O)C1=C(O)C(C(=O)OC)C(C)(C)CC1=N (stereo not shown) | 19.9% |
| O=C(CN1CCN(C(=O)c2ccccc2)CC1)Nc1ccc(Br)cn1 | -74.4% |
| COc1ccc(CNC(=O)CN(Cc2ccc(Cl)cc2)S(=O)(=O)c2ccccc2)cc1 | -12.5% |
| Cc1ccc(NC(=O)CCNC(=O)c2ccc([N+](=O)[O-])cc2)cc1S(=O)(=O)N1CCOCC1 | -47.4% |
| CCOCCCNC(=O)Cn1cnc2c(cnn2-c2ccc(C)c(C)c2)c1=O | 3.91% |
| CCOC(=O)c1c(NC(=O)C(NCCN(C)C)c2ccccc2)sc2c1CCCC2 (stereo not shown) | -73.2% |
| Cc1cccc(Nc2nc(N)nc(CN3CCN(C)CC3)n2)c1 | -39.2% |
| CN1CCN(c2ccc([N+](=O)[O-])c(Sc3nncn3C)c2)CC1 | -9.71% |
| CN(C)CCCN(C(=O)C1COc2ccccc2O1)c1nc2cc3c(cc2s1)OCO3.Cl (stereo not shown) | -64.4% |
| Cc1ccsc1C(=O)OCC(=O)NCCNC(=O)COC(=O)c1sccc1C | 15.7% |
| CS(=O)(=O)Nc1ccc(C2=NN(S(C)(=O)=O)C(c3ccc4nccnc4c3)C2)cc1 (stereo not shown) | -32.8% |

| SMILES | hERG current change (%, negative = inhibition) at 10uM |
| --- | --- |
| COCCN(C(=O)c1cccc(N2C(=O)CCC2=O)c1)c1nc(-c2ccc([N+](=O)[O-])cc2)cs1 | -50.2% |
| COc1ccc(Cl)cc1NC(=O)CCN1C(=O)C2C3C=CC(C4CC34)C2C1=O (stereo not shown) | -24.4% |
| COc1ccccc1CNC(=O)c1ccc(OC(F)F)c(OC)c1 | -32.1% |
| Cc1ccc(S(=O)(=O)N/N=C/c2cccs2)cc1 | 9.65% |
| Cc1c(C(=O)Nc2ccc(Cl)cc2)c2ccccn2c1CCc1ccncc1 | -5.68% |
| O=C(N/C(=C\c1cccc([N+](=O)[O-])c1)C(=O)N1CCOCC1)c1ccco1 | 14.9% |
| CCCCCCC[n+]1ccc(-c2cc[n+](CCCCCCC)cc2)cc1.[I-] | 9.12% |
| COc1ccccc1N1CCN(C2CCN(C(=O)c3ccc(F)cc3)CC2)CC1 | -61% |
| CCCn1c(SC(C)C(=O)N2CCOCC2)nc2ccc(Br)cc2c1=O (stereo not shown) | -56.1% |
| Cc1ccccc1C(=O)NC(=S)NCC1CCCO1 (stereo not shown) | 12% |
| COc1ccc(C(=O)N/C(=C/c2cccnc2)C(=O)NCc2ccco2)cc1OC | 9.12% |
| COc1ccccc1CNC(=O)CCNC(=O)C1CCN(S(=O)(=O)c2ccccc2)CC1 | -7.65% |
| CCN(CC(=O)Nc1ccccc1C(F)(F)F)C(=O)CCOc1ccc(C)cc1 | -13.1% |
| Cc1nnc(N2CCCC(C(=O)NCc3ccccc3F)C2)c2nn(-c3ccccc3)c(C)c12 (stereo not shown) | -51.2% |
| COC(=O)C1=C(C)N(c2cccc(C(C)=O)c2)C(=O)C1 | 7.45% |
| O=C(Cn1nc(CNc2ccc(Cl)cc2)[n+]2c1CCCCC2)c1ccccc1.[Br-] | 9.17% |
| CNc1cc(NS(=O)(=O)c2ccc(N)cc2)nc(NC)n1.Cl | -61.4% |
| COc1ccc(NC(C)=O)cc1NC(C)C(=O)Nc1cc(C(F)(F)F)ccc1N1CCOCC1 (stereo not shown) | -60.1% |
| CCOC(=O)/C=c1\s/c(=C(\C#N)C(=O)NC)n(-c2ccccc2)c1=O | 10.6% |
| COc1ncccc1C(=O)N1CCCC(N2CCN(c3ccc(F)cc3)CC2)C1 (stereo not shown) | -26.7% |
| CCOc1ccccc1NC(=O)NCc1ccco1 | 8.52% |
| Cc1cccc(NC(=O)c2ccccc2OCC(=O)N2CCOCC2)c1C | -6.62% |
